From PubChem BioAssay (EPA / NIEHS)
Calls of active or inactive are those of the source. Rule for the calls: active = hit-call score of the fitted dose curve at least 0.9, where 1 is the maximum; inactive = score below 0.9.

What was measured:
[1] = ATG_E_Box_CIS: Attagene CIS-FACTORIAL HepG2 Assay for human Enhancer Box (E-box) (AID 2282936); conditions: HepG2 E-box cis-reporter transcription, actives raise or lower the signal
Procedure, shortened: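 Cells: HepG2 (human liver), transient MRTU transfection. Exposure 24 h. RNA → oligo(dT) RT → PCR → 6-FAM label → HpaI → CE. Activity fitted both directions relative to DMSO.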

[2] = ATG_M_61_CIS: Attagene CIS-FACTORIAL HepG2 Assay for M61 Transcription Factor (Internal Marker) (AID 2282937); conditions: HepG2 Attagene CIS-FACTORIAL M61 internal marker reporter; actives raise or lower the signal
Procedure, shortened: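 HepG2 cells transiently transfected with multiplexed cis-promoter reporter units reporting endogenous transcription factor activity, measured 24 h after dosing. Reporter mRNA quantified by RT-PCR and capillary electrophoresis; bidirectional fit against DMSO baseline.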

[3] = ATG_EGR_CIS: Attagene CIS-FACTORIAL HepG2 Assay for human Early Growth Response 1 (EGR1) (AID 2282938); conditions: HepG2 Attagene CIS-FACTORIAL EGR reporter mRNA; actives raise or lower the signal
Procedure, shortened: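 HepG2 cells transiently transfected with cis-element-driven multiplexed reporter units, dosed for 24 h. EGR1-element reporter mRNA quantified by RT-PCR, 6-FAM labelling, HpaI digestion and capillary electrophoresis; bidirectional fit versus DMSO.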

[4] = ATG_M_19_CIS: Attagene CIS-FACTORIAL HepG2 Assay for M19 Transcription Factor (Internal Marker) (AID 2282939); conditions: HepG2 Attagene CIS-FACTORIAL M19 internal marker reporter; actives raise or lower the signal
Procedure, shortened: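 Signals come from fluorescence of labelled reporter-specific PCR fragments resolved by capillary electrophoresis, following 24 h treatment of HepG2 cells transfected with cis-promoter reporter units; activity was fitted in both directions relative to DMSO.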

[5] = ATG_ERE_CIS: Attagene CIS-FACTORIAL HepG2 Assay for Estrogen Response Element (ERE) (AID 2282940); conditions: HepG2 ERE cis-reporter, Attagene RNA transcript; actives raise or lower the signal
Procedure, shortened: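 Fluorescence of capillary-separated, FAM-labelled reporter cDNA fragments indicates reporter mRNA levels in HepG2 cells exposed to chemicals for 24 h. Transient transfection with cis-regulated units; data fitted in both directions against DMSO.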

[6] = ATG_Ets_CIS: Attagene CIS-FACTORIAL HepG2 Assay for human Erythroblast Transformation Specific (ETS) (AID 2282941); conditions: HepG2 ETS cis-reporter transcription, actives raise or lower the signal
Procedure, shortened: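 Steps: transfect HepG2 with multiple reporter units; treat compound 24 h; isolate RNA, DNase-treat, reverse-transcribe; PCR-amplify, label with 6-FAM, digest with HpaI; separate by capillary electrophoresis. Activity fitted both directions versus DMSO.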

[7] = molecular target: Hepatocyte nuclear factor 3-beta (Homo sapiens) (UniProt Q9Y261); assay: ATG_FoxA2_CIS: Attagene CIS-FACTORIAL HepG2 Assay for human Forkhead box A2 (FOXA2) (AID 2282942); conditions: HepG2 cis-reporter transcription factor activity, 24 h; actives raise or lower the signal
Sequence of Hepatocyte nuclear factor 3-beta (Homo sapiens) (Q9Y261 whole entry, looked up): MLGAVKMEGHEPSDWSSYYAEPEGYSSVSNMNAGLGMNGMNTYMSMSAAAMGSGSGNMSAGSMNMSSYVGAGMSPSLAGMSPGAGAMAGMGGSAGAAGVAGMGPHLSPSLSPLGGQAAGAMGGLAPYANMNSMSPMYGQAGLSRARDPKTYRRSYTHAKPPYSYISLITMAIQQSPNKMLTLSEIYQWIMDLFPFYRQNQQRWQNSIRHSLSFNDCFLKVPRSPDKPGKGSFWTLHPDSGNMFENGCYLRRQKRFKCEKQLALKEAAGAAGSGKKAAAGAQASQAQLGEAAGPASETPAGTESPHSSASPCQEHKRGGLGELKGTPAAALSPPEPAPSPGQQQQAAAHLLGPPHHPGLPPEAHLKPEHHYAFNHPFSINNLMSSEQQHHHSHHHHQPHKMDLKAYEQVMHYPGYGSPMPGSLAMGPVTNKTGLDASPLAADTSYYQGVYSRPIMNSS
Procedure, shortened: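 HepG2 transiently transfected with a multiplexed cis-promoter reporter library read endogenous FOXA2 activity. After 24 h compound exposure, reporter mRNA was quantified by RT-PCR, HpaI digestion and capillary electrophoresis. Bidirectional fit against DMSO.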

[8] = ATG_FoxO_CIS: Attagene CIS-FACTORIAL HepG2 Assay for human Forkhead box O (FoxO) (AID 2282943); conditions: HepG2 Attagene cis-reporter, FoxO element, mRNA; actives raise or lower the signal
Procedure, shortened: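 HepG2, transient MRTU transfection (cis element, endogenous TFs). Dose 24 h. TriZol RNA → oligo(dT) RT → PCR → 6-FAM primer extension → HpaI cut → CE. Gain/loss vs DMSO.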

[9] = ATG_GATA_CIS: Attagene CIS-FACTORIAL HepG2 Assay for human GATA Binding Protein (AID 2282944); conditions: HepG2 GATA cis-element reporter, Attagene multiplex mRNA; actives raise or lower the signal
Procedure, shortened: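 After transfecting HepG2 cells with multiple cis-regulated reporter units, chemicals are dosed for 24 h; isolated RNA undergoes RT-PCR and fluorescent labeling before capillary electrophoresis, with activity expressed against DMSO.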

[10] = ATG_GLI_CIS: Attagene CIS-FACTORIAL HepG2 Assay for human Zinc Finger Protein GLI1 (AID 2282945); conditions: HepG2, Attagene cis-factorial reporter mRNA, GLI element; actives raise or lower the signal
Procedure, shortened: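 Bidirectional curve fits relative to DMSO, using reporter mRNA levels from RT-PCR plus capillary electrophoresis. Cells were HepG2 transiently carrying cis-regulated reporter constructs, harvested 24 h after dosing.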

Measured: AC50

O=c1[nH]nc(-c2ccc([N+](=O)[O-])o2)o1
inactive: all assays above

CC(C)=CCC[C@H](C)CCO
inactive: all assays above

CCCOC(=O)CCCCC(=O)OCCC
inactive: all assays above

C=C[Si](OC(C)=O)(OC(C)=O)OC(C)=O
inactive: all assays above

C=CC(C)(CCC=C(C)C)OC(=O)CC(C)C (stereo not given)
active: [5] 74.1 µM
inactive: all other assays above

CCOc1ccc(N)c([N+](=O)[O-])c1
inactive: all assays above

NC(=O)NNC(N)=O
inactive: all assays above

O=c1n(CCO)c(=O)n(CCO)c(=O)n1CCO
inactive: all assays above

Nc1ncn([C@@H]2O[C@H](CO)[C@@H](O)[C@H]2O)c(=O)n1
active: [1] 27.5 µM | [6] 39.5 µM
inactive: all other assays above

CCCC(C)CCC(C)=O (stereo not given)
inactive: all assays above

CCN(Cc1cccc(S(=O)(=O)O)c1)c1ccc(C(=C2C=CC(=[N+](CC)Cc3cccc(S(=O)(=O)[O-])c3)C=C2)c2ccccc2)cc1
inactive: all assays above

OC1OCCOC1O (stereo not given)
inactive: all assays above

CC(C)(C)C(=O)C=Cc1ccc(Cl)cc1
active: [1] 165 µM | [2] 148 µM | [3] 30.2 µM | [5] 155 µM | [7] 178 µM | [10] 59.1 µM
inactive: [4] | [6] | [8] | [9]

CC(C)(C)c1ccc(-c2ccc(C(C)(C)C)cc2)cc1
inactive: all assays above

CC(=O)OCCC1CCCCC1
inactive: all assays above

c1cc(C(c2ccc(OCC3CO3)cc2)C(c2ccc(OCC3CO3)cc2)c2ccc(OCC3CO3)cc2)ccc1OCC1CO1 (stereo not given)
active: [3] 39.5 µM
inactive: all other assays above

CCOCC(=O)O
inactive: all assays above

[Cl][In]([Cl])[Cl]
active: [5] 163 µM
inactive: all other assays above

CC(C)(C)c1ccc(OC(=O)c2ccccc2O)cc1
active: [5] 7.32 µM
inactive: all other assays above
